According to PubChem BioAssay (NCI):
The panel holds about 83,000 compounds, 20% with a hit somewhere; the sample as a whole holds those more often.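 For each line, cells grew in 96-well plates with the test compound present at a single concentration for 48 hours.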 Unmarked numbers belong to inactive results. Calls of active or inactive are those of the source. The calls were made as follows: active = growth percent below 10; inactive = the rest.

Key:
Experiment in all cases: NCI-60 one-dose screen, 48 h (100 = growth as untreated, 0 = no growth, -100 = all killed)
Conditions in all cases: 10 µM unless noted
SR leukemia = tested on: SR leukemia
RPMI-8226 leukemia = tested on: RPMI-8226 leukemia
OVCAR-8 ovarian = tested on: OVCAR-8 ovarian
OVCAR-5 ovarian = tested on: OVCAR-5 ovarian
OVCAR-4 ovarian = tested on: OVCAR-4 ovarian
IGROV1 ovarian = tested on: IGROV1 ovarian
OVCAR-3 ovarian = tested on: OVCAR-3 ovarian
NCI/ADR-RES ovarian = tested on: NCI/ADR-RES ovarian
T-47D breast = tested on: T-47D breast
BT-549 breast = tested on: BT-549 breast
MDA-MB-435 melanoma = tested on: MDA-MB-435 melanoma
MCF7 breast = tested on: MCF7 breast
HCT-116 colon = tested on: HCT-116 colon
HCC-2998 colon = tested on: HCC-2998 colon
KM12 colon = tested on: KM12 colon
MDA-MB-468 breast = tested on: MDA-MB-468 breast
SK-OV-3 ovarian = tested on: SK-OV-3 ovarian
HS 578T breast = tested on: HS 578T breast
SW-620 colon = tested on: SW-620 colon

Compound	growth (SR leukemia)	growth (RPMI-8226 leukemia)	growth (OVCAR-8 ovarian)	growth (OVCAR-5 ovarian) [%]	growth (OVCAR-4 ovarian)	growth (IGROV1 ovarian)	growth (OVCAR-3 ovarian)	growth (NCI/ADR-RES ovarian)	growth (T-47D breast)	growth (BT-549 breast)	growth (MDA-MB-435 melanoma)	growth (MCF7 breast)	growth (HCT-116 colon)	growth (HCC-2998 colon)	growth (KM12 colon)	growth (MDA-MB-468 breast)	growth (SK-OV-3 ovarian) [%]	growth (HS 578T breast) [%]	growth (SW-620 colon)
N#Cc1ccc(/C=N/NC(=O)c2[nH]c3ccc(Br)cc3c2-c2ccccc2)o1	4.35% (active)	3.55% (active)	-21.9% (active)	15.9	35%	13.9%	14.6%	-40.9% (active)	23.8%	-7.06% (active)	-3.87% (active)	7.95% (active)	1.43% (active)	-30.9% (active)	6.36% (active)	-13.6% (active)			
N#Cc1cnn(C(=O)c2ccccc2Br)c1NC(=O)c1ccc(Br)cc1Cl	78.2%	102%	104%	102	101%	115%	119%	98.7%	97%	91.1%	103%	95.4%	103%	108%	102%	94.2%			
C=C1CC[C@@H]2[C@]3(C)COC(c4ccccc4)O[C@@H]3CC[C@@]2(C)[C@@H]1C/C=C1/C(=O)OCC1OC(C)=O (some centres not stated)	-32.8% (active)	-42.4% (active)	-64.9% (active)		0.176% (active)	-51.3% (active)	-88.2% (active)	-73.1% (active)	-45.1% (active)	-93.5% (active)	-29.3% (active)	-56.7% (active)	-94.7% (active)	-76.2% (active)	-9.91% (active)	-89.8% (active)	93.7	61.5	-49.1% (active)
O=c1[nH]c2ccccc2cc1CSc1nccc(-c2ccc3ccccc3c2)n1	20.6%	52.1%	79.6%		80.3%	89.9%	102%	41.7%	41.8%	44.8%	17.3%	47%	41.7%	83.5%	69.6%	-17.2% (active)	84.3	71	51.2%
COc1ccc(N2N=C(c3ccc4c(c3)OCO4)CC2c2cccc(NC(=O)CCNS(=O)(=O)c3ccc(Cl)cc3)c2)cc1 (configuration not stated)	3.71% (active)	23.2%	49.1%		51.6%	61.1%	61.8%	71.3%	28.9%	34.5%	41.1%	8.85% (active)	26.9%	8.63% (active)	21.2%	10.1%	46.1	13.4	55.8%
O=[N+]([O-])c1ccc(/C=C/c2nc3ccccc3n3c(=S)[nH]nc23)cc1	71.6%	56.5%	83%		82.5%	78.3%	69.9%	85.2%	67.5%	59.1%	82.8%	51.2%	70.6%	93.4%	79.3%	66.5%	105	75.7	87.3%
Cn1cc(-c2cc(N)n3nc(-c4cn(C)c5ncc(Br)cc45)cc3n2)c2cc(Br)cnc21	-35.1% (active)	5.51% (active)	14.6%	70	-47.3% (active)	43.5%	-68% (active)	14.9%	-4.13% (active)	34.8%	-37.8% (active)		-76.3% (active)	-38.3% (active)	-3.78% (active)	-84.2% (active)			-68.6% (active)
O=C(Cn1c(/C=C/c2ccccc2)nc2ccccc2c1=O)Nc1ccccc1	80.3%	90.2%	44.4%		-0.268% (active)	107%	78.3%	57.9%	-11.3% (active)	91.3%	105%		44.6%	95.2%	101%	61.8%	61.4	82.5	75.9%
